Bioassay records from PubChem BioAssay.
The sample as a whole holds a higher share of hits than the screen did.
RE007 growth inh = less growth of the S. pombe RE007 Vpr strain; Potency, µM (titrated, usually from 92.2 µM), without a hit: at the highest dose activity change, negative = less growth, actives largely listed as inhibitors; S. pombe RE007 Vpr strain, BacTiter-Glo ATP luminescence, 24 h; 360,000 compounds, 0.21% hits; active means well fitted falling curve with a large enough effect; inconclusive means small, poorly fitted or top-dose-only effect; inactive means no such curve, though single readings can be large or run the other way; further: potency means the concentration at half of the fitted maximal effect; on the % scale 0 is the no-effect control and ±100 the full control effect; nearly all actives have a fitted effect of over 50% in size
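Fission yeast strain RE007, carrying one chromosomally integrated HIV-1 vpr copy, was seeded at OD 0.01 in PMG+AL medium with 23 nL pinned compound. After 24 h at 30 °C and 99% humidity, viability was read by BacTiter-Glo luminescence.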
Giardia FBPA inh = inhibitors of Giardia lamblia fructose-1,6-bisphosphate aldolase | purified Giardia FBPA | Potency, µM (series often up to 59.6 µM), for the others: top-dose activity, negative = inhibition, hits mostly inhibitors | 290,000 compounds, 0.71% hits | AID 2451; further: potency means the concentration at half of the fitted maximal effect; on the % scale 0 is the no-effect control and ±100 the full control effect; nearly all actives have a fitted effect of over 55% in size
Target sequence (A8B2U2 whole entry, looked up): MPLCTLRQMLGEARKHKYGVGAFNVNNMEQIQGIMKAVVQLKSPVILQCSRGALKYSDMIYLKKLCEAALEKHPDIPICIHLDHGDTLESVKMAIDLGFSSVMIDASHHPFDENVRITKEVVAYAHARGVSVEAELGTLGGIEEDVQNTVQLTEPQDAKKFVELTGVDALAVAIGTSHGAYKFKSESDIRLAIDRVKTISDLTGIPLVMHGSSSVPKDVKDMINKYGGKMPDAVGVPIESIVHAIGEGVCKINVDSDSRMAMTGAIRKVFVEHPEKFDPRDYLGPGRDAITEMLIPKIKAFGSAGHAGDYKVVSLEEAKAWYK
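40 nM FBPA preincubated 10 min at RT with compound (up to 57.5 uM final), then substrate plus GAPDH/TPI/NAD/arsenate coupling and diaphorase/resazurin added. Fluorescence read after 20 min at RT, 525/598 nm.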
Tb PYK inh = blocks Trypanosoma brucei pyruvate kinase; 410,000 compounds, 0.12% hits; Potency, µM (doses to about 76.8 µM), without a hit: top-dose activity, negative = inhibition, most hits filed as inhibitors; TbPYK enzyme, Kinase-Glo Plus ATP luminescence, 45 min; Q57TT1; further: potency means the concentration at half of the fitted maximal effect; on the % scale 0 is the no-effect control and ±100 the full control effect; nearly all actives have a fitted effect of over 50% in size
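Luminescence from Kinase-Glo Plus, added after a 45-minute room-temperature reaction, served as the end-point read-out. The enzyme and substrate were preincubated with compound before ADP (130 uM final) initiated turnover. Concentration-effect curves came from normalized qHTS data.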
CHX counter = counter-screen hit for Shiga toxin inhibitors, cycloheximide; cell reporter, cycloheximide protein synthesis inhibition counterscreen; 300,000 compounds, 12% hits; max response, %; in the data active means max response mostly above about 13%, no sharp cut-off; inactive means mostly below about 14%; further: read at 38.3 µM for the half of the compounds with a filed dose; 0% is about no effect
LmPK inh = inhibitors of Leishmania mexicana pyruvate kinase. AID 1721. Q27686. purified LmPK, Kinase-Glo ATP luminescence, 1 h. 290,000 compounds, 0.37% hits. Potency, µM (titrated, usually from 57.5 µM), inactives show at the top dose activity change, negative = inhibition, actives largely listed as inhibitors; further: potency means the concentration at half of the fitted maximal effect; on the % scale 0 is the no-effect control and ±100 the full control effect
Target sequence (Q27686 whole entry, looked up): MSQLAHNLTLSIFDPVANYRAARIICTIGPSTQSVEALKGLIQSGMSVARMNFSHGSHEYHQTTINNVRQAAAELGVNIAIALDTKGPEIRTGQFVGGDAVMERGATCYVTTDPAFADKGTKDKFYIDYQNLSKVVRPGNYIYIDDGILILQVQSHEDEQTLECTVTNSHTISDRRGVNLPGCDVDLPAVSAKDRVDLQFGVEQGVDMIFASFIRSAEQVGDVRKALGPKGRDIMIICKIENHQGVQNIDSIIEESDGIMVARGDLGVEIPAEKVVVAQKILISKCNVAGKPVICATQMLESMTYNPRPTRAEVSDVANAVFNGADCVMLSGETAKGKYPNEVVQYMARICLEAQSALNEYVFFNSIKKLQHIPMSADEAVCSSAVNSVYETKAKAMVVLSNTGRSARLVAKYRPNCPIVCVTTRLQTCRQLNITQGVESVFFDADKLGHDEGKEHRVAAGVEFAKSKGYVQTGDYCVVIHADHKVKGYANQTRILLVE
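Screened at intermediate enzyme activity to detect both inhibitors and activators: LmPK at 0.1 nM, with a 0.5 nM enzyme column as activation reference. PEP 0.5 mM, ADP 0.1 mM; ATP detected by luminescence after 1 h.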
Shiga inhibitor = Shiga toxin inhibition | Vero cells, Shiga toxin protein synthesis inhibition reporter | inhibition, % at 38.7 µM | 290,000 compounds, 9.2% hits | AID 2315; in the data active means inhibition mostly above about 28%, no sharp cut-off; inactive means mostly below about 43%; further: 0% is about no effect
* = called active by the depositor; i = inactive; u = inconclusive; x = no result given; ! = repeats disagree; [ ] = dose if it differs, or a comment. Unless noted, the call rests on the fitted dose curve; in most records, active means well fitted curve in the direction sought with a large enough effect; inconclusive means small, poorly fitted or top-dose-only effect, or another doubt; inactive means no such curve, though single readings can be large; an effect the other way counts as inactive or inconclusive.

SMILES | RE007 growth inh | Giardia FBPA inh | Tb PYK inh | CHX counter | LmPK inh | Shiga inhibitor
O=C(/C=C/c1cn(-c2ccccc2)nc1-c1ccccc1)Nc1ccc(C(=O)O)cc1 | 17.2% | -0.5% | -1.6% | 14.2 | 2.2% | 63.0*
N/C(=N\OC(=O)c1ccc(=O)n(Cc2ccccc2)c1)c1ccccn1 | -10.9% | 1.4% | 0.6% | 30.3* | -4.3% | 63.5*
CCOC(=O)c1[nH]c2c(c1Cc1ccccc1OC)C(=O)CC(c1ccc(OC)cc1)C2 (centres undefined) | x | x | -1.7% | x | x | x
COCCNC(=O)c1ccccc1-c1nc(-c2ccccc2OC)no1 | 1.4% | -6.3% | -0.9% | 15.2* | 1.4% | 35.5
Cc1cc(NC(=O)Nc2ccc(Cl)c(Cl)c2)no1 | 11.8% | x | -0.5% | x | x | x
CCOC(=O)c1ccc(CN(Cc2ccccc2C)S(=O)(=O)c2ccc(F)c(C(=O)Nc3cccc(OC)c3)c2)cc1 | x | x | 5.6% | x | x | x
NS(=O)(=O)c1ccc(NC(=O)CN2C(=O)COc3ccc(Cl)cc32)cc1 | x | x | -6.8% | x | x | x
Cc1ccc(NCc2nc3ccccc3n2CCOc2ccccc2)cc1 | x | -22.9% | -7.0% | 76.4* | 1.9% | 120.8*
c1ccc(CN2CCN(Cc3cn4cccnc4n3)CC2)cc1 | -15.0% | -0.4% | 5.7% | 5.3 | 2.3% | 95.7
Cc1cc(C(=O)NCCC2=CCCCC2)no1 | 1.1% | 3.9% | 5.4% | 44.8* | -6.7% | 90.8*
Cc1cc(/C=C(\C#N)C(=O)NCC2CCCO2)c(C)n1-c1ccc(Cl)cc1 (centres undefined) | -12.1% | -1.6% | -1.3% | 25.5* | 3.5% | 64.5*
O=Cc1c(OCc2ccccc2)ccc2ccccc12 | 0.9% | -15.6% | 0.9% | 46.9* | -3.6% | 77.9*
Nc1c(C(=O)N2CCOCC2)sc2nc3c(cc12)CCCC3 | 23.7% | -2.4% | u | 17.6* | u | 20.6
COCCn1c(C)cc(C(=O)CSc2ccc3ccccc3n2)c1C | -0.6% | -0.2% | -8.9% | 38.7* | 2.0% | 50.0*
CC(C)C(NC(=O)c1ccccc1F)C(=O)OCC(=O)c1ccc(F)cc1 (centres undefined) | 4.8% | -11.7% | 1.3% | 61.5* | -18.5% | 93.7*
COC(=O)CN1C(=O)C(C)(C)Oc2ccc(C(=O)Nc3ccccc3F)cc21 | 8.0% | 14.4% | 4.3% | 14.2 | -6.2% | 6.4
COc1ccccc1CNS(=O)(=O)c1cc(C(=O)Nc2cccc(C(F)(F)F)c2)ccc1F | x | x | 1.5% | x | x | x
COc1cccc([C@@H]2Oc3ccc(Br)cc3C[C@H]2OC(=O)NS(=O)(=O)c2ccc(F)cc2)c1 | x | 1.3% | x | x | x | x
N#CCCn1c(=O)cnc2cnc(Oc3cccc(Cl)c3)nc21 | x | 5.9% | x | x | x | x
COc1ccccc1OCC(=O)Nc1nnc(C2CCCC2)s1 | -6.1% | x | 4.2% | 14.9* | 2.9% | 15.0
Cc1ccc(C(=O)NNC(=S)NC(=O)c2ccco2)cc1 | -2.2% | 12.6% | -3.8% | -4.4 | -0.8% | 17.9
CC(=O)N(C)c1ccc(NC(=O)C(c2ccccc2)c2ccccc2)cc1 | 4.5% | x | 1.9% | x | x | x
c1cnc2c(SCc3ccc(-c4nnco4)cc3)cccc2c1 | 3.2% | -8.2% | -17.5% | 38.6* | -10.2% | 67.9*
Cc1ccc(OCCCCn2cnc3ccccc32)cc1 | -18.3% | -23.8% | 0.6% | 39.7* | 13.8%[11.5 µM] | 88.5*
CCOC(=O)CSc1nc(C)c2cc(OC)ccc2n1 | -14.0% | 0.2% | 0.5% | 45.9* | 0.1% | 71.9*
SMILES | RE007 growth inh | Giardia FBPA inh | Tb PYK inh | CHX counter | LmPK inh | Shiga inhibitor
COc1cccc(NC(=O)CSc2nc(-c3ccccc3Cl)nc3c2Cc2c(CO)cnc(C)c2O3)c1 | x | x | -0.6% | x | x | x
CCOc1ccccc1CNC(=O)CCCN1C(=O)c2cccnc2Oc2ccc(Cl)cc21 | x | x | 4.9%[15.4 µM] | x | x | x
CC(C)(C)C(=O)/C=C/c1ccc(Oc2ccccc2)cc1 | -14.2% | -4.1% | -2.6% | 49.5* | -4.5% | 120.0*
COc1cccc(OCCSc2nc3ccccc3n2CC(=O)N2CCCCC2)c1 | x | x | 6.7% | x | x | x
Cc1ccccc1NCC(=O)N/N=C\c1ccc2c(c1)OCO2 | -5.3% | -0.3% | -1.1% | 16.2 | -0.5% | 15.6
O=C(c1ccccc1)c1cccc(NC(=O)c2ccco2)c1 | u | -1.0% | -0.8% | 24.2* | -11.1% | 60.4*
COc1cccc(CN2CCCN(CC(=O)Nc3ccc4c(c3)OCCO4)S2(=O)=O)c1 | x | x | -1.2% | x | x | x
N/C(=N\OC(=O)Cc1ccc(-c2ccccc2)cc1)c1cccc([N+](=O)[O-])c1 | 1.0% | -0.2% | 0.0% | -1.6 | 3.2% | -18.6
Cc1cc(C)c2c(n1)sc1c(=O)n(-c3ccccc3C(F)(F)F)nnc12 | x | x | 6.8% | x | x | x
COc1ccc(NCc2cc3cc4c(cc3n(CC(=O)Nc3ccc(F)cc3F)c2=O)OCO4)cc1 | x | x | 3.1% | x | x | x
Fc1ccc(-c2nnc(SCc3cccnc3)o2)cc1 | -18.1% | -0.2% | -6.9% | 25.6* | 3.4% | 66.3*
Cc1cc(C)c(NC(=O)c2cc(C)nc3c2c(C)nn3-c2cccc(F)c2)c(C)c1 | x | x | 2.7% | x | x | x
COc1ccc(C(=O)Nn2c(SCc3cccc([N+](=O)[O-])c3)nc3ccccc3c2=O)cc1 | 9.2% | -0.1% | -10.8% | 60.6* | -7.5% | 113.7*
S=c1[nH]nc(-c2ccco2)n1/N=C/c1ccc(Cl)cc1 | 2.3% | 13.0% | 3.98µM* | -4.2 | -12.0% | -3.0
Cc1cc(C)c2c(n1)SCCN2C(=O)Nc1ccc(C(=O)Nc2cc(Cl)ccc2C)cc1 | x | x | -4.2%[15.4 µM] | x | x | x
O=C(OCC(=O)N1CCCCCC1)c1ccc([N+](=O)[O-])cc1Cl | 9.4% | 1.9% | 0.7% | 15.0* | -0.2% | 27.1
COc1cc(NC(=O)Nc2ccc3c(c2)OCO3)cc(OC)c1OC | 1.9% | 8.5% | 0.6% | 11.0 | -4.2%[11.5 µM] | 44.2
Nc1ccc(-c2nc3cc(N)ccc3s2)cc1 | -11.7% | -13.9% | -7.3% | 37.5* | u | 66.6*
COc1cccc(CNC(=O)CN2C(=O)CSc3ccc(S(=O)(=O)N(C)C)cc32)c1 | x | x | -1.8% | x | x | x
CC(=O)Nc1ccc(S(=O)(=O)c2ccc(C)cc2)cc1 | 10.8% | 8.6% | -1.5% | -1.2 | 0.0% | -11.0
Cn1c(-c2ccccc2)cnc1NCc1cc2c(cc1[N+](=O)[O-])OCO2 | -23.5% | u | 2.5% | 53.0* | 0.0% | 60.0*
Cc1nc(C)c(-c2csc(Nc3ccc(O)cc3C)n2)s1 | -9.2% | 1.3% | 3.2% | 0.7 | 0.8% | -6.8
